DT40 TDP1 no CPT – qHTS for Inhibitors of human tyrosyl-DNA phosphodiesterase 1 (TDP1): qHTS in cells in absence of CPT. DT40 Tdp1-/- hTDP1 cells, no CPT, ATP luminescence, 48 h. Potency, µM (series often up to 46.2 µM), without a hit: at the top dose activity change, negative = growth inhibition, actives largely listed as inhibitors. 15% of 420,000 active. AID 686978, 2013; also: nearly all actives have a fitted effect of over 55% in size
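Seeded 400 DT40-hTDP1 cells/well (vehicle DMSO, no 20 nM CPT); pinned compounds; ≥48 hr at 37 °C; CellTiter-Glo luminescence as viability measure.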
ELG1 repair inh – qHTS screen for small molecules that inhibit ELG1-dependent DNA repair in human embryonic kidney (HEK293T) cells expressing luciferase-tagged ELG1; HEK293T ELG1-luciferase reporter, luminescence, 16 h; DNA damage induced by 5-fluorouridine; Potency, µM (series often up to 46.1 µM), for the others: top-dose activity change, negative = inhibition, hits mostly inhibitors; 2.3% of 330,000 active; also: nearly all actives have a fitted effect of over 55% in size
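Quantitative HTS, concentration-response format. 2,000 cells/well co-treated with 5-fluorouridine and compound, 16 hr in 5% CO2 at 37 °C; ONE-Glo luminescence read after 30 min.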
ALOX12 inh – Primary qHTS assay for inhibitors of human arachidonate 12S-lipoxygenase (ALOX12): Round 2. purified 12hLO, xylenol orange hydroperoxide absorbance. 1.1% of 580,000 active. Potency, µM (titrated, usually from 108 µM), without a hit: top-dose activity change, negative = inhibition, actives largely listed as inhibitors. Polyunsaturated fatty acid lipoxygenase ALOX12 (Homo sapiens), P18054
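Purified human 12hLO (150 nM final) in 25 mM Hepes, 0.01% Triton X-100, pH 7.0 was preincubated 15 min at room temperature with compound. Then 40 uM arachidonic acid was added, 30 min. Hydroperoxide was read by Fe-XO absorbance ratio 573/405 nm.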
Gal4-VP16 FLuc – VP16 counterscreen qHTS for inhibitors of ROR gamma transcriptional activity. 3.5% of 310,000 active. Potency, µM (highest dose often 53.6 µM), for inactives: top-dose activity, negative = inhibition, actives largely listed as inhibitors. Drosophila S2 Gal4-VP16 UAS-luciferase, luminescence, 20 h. AID 2546, 2010;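 also: Gal4-VP16 expression switched on by copper sulfate through the metallothionein promoter; nearly all actives have a fitted effect of over 50% in size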
DT40 TDP1 CPT – qHTS for Inhibitors of human tyrosyl-DNA phosphodiesterase 1 (TDP1): qHTS in cells in presence of CPT | 12% of 420,000 active | chicken DT40 Tdp1-/-;hTDP1 cells + 20 nM CPT, ATP luminescence, 48 h | Potency, µM (titrated, usually from 46.2 µM), inactives show at the highest dose activity change, negative = growth inhibition, actives largely listed as inhibitors; also: nearly all actives have a fitted effect of over 55% in size
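Chicken DT40 Tdp1-/- cells stably complemented with human TDP1 were seeded at 400 cells/well in medium containing 20 nM camptothecin, exposed to pin-transferred compounds, and grown at 37 °C for at least 48 hr. Viability was read as ATP luminescence.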
RORgamma inh – qHTS for inhibitors of ROR gamma transcriptional activity | Nuclear receptor ROR-gamma (Mus musculus), P51450 | Drosophila S2 Gal4-RORgamma UAS-luciferase reporter, 20 h | Potency, µM (titrated, usually from 53.6 µM), inactives show at the highest dose activity change, negative = inhibition, usual class: inhibitors | 5.4% of 310,000 active | AID 2551, 2010; also: nearly all actives have a fitted effect of over 60% in size
Target sequence (P51450 whole entry, looked up, the tested form may be a part): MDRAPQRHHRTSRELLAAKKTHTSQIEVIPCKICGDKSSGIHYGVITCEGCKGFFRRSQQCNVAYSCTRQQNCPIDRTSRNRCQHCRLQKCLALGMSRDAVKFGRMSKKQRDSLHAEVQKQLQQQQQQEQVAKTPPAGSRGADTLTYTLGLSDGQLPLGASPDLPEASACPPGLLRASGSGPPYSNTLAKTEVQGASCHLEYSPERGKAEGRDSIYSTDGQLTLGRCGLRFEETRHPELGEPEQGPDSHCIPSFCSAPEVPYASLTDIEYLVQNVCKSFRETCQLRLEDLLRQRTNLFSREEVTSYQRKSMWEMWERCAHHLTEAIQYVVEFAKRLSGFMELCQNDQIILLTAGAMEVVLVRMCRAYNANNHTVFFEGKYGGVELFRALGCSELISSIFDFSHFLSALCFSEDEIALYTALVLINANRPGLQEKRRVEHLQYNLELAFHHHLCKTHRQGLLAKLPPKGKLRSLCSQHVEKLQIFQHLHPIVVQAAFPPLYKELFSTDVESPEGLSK
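In this cell-based reporter format, copper sulfate (700 uM final) drives Gal4–ROR gamma fusion expression from a metallothionein promoter in Drosophila Schneider cells; compounds preincubated 1 hr, reporter read after 20 hr at ambient temperature.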
* = called active by the depositor; [ ] = dose if it differs, or a comment. Hits are enriched below; roughly 15% of the tested compounds scored in any of these assays. Calls follow the shape of the dose curve; as a rule, active = well fitted curve in the direction sought with a large enough effect; inconclusive = small, poorly fitted or top-dose-only effect, or another doubt; inactive = no such curve, though single readings can be large; an effect the other way counts as inactive or inconclusive. % is scaled to controls: 0 for no effect and ±100 for the full control effect; potency is read from the fitted curve at half-maximal effect.

Screening Cc1cccn2c(=O)c(/C=C(\C#N)c3nc4ccccc4s3)c(Oc3ccc(F)cc3)nc12 returned DT40 TDP1 no CPT 21µM*, ALOX12 inh inconclusive and DT40 TDP1 CPT inconclusive.
For Nc1cc(C(=O)Nc2ccc(Cl)cc2)ccc1N1CC2CC(C1)c1cccc(=O)n1C2 (stereo unspecified) the results were DT40 TDP1 no CPT 10µM*, ELG1 repair inh inconclusive, ALOX12 inh inconclusive, Gal4-VP16 FLuc -2%, DT40 TDP1 CPT 21µM* and RORgamma inh -3%.
Screening COc1ccc2[nH]c3c(c2c1)CCNC3C (stereo unspecified) returned DT40 TDP1 no CPT 2%, ELG1 repair inh -5%, ALOX12 inh -1%, Gal4-VP16 FLuc 4%, DT40 TDP1 CPT 23% and RORgamma inh -19%.
For COC(=O)C1=C(c2ccc(-c3ccccc3)c(F)c2)C[C@@H]2CC[C@H]1N2C(=O)NCCOc1ccccc1Cl the results were DT40 TDP1 no CPT inconclusive, ELG1 repair inh inconclusive, ALOX12 inh 5% and DT40 TDP1 CPT inconclusive.
`O=C(NCC1CCOCC1)c1cnc(Nc2ccc(Cl)cc2Cl)nc1C(F)(F)F` gave ALOX12 inh -4%[57.4 µM].
`CC(C)C[C@@H]1CN(CCCC[C@H]2CNC(=O)C(=O)N2CCC2CCCCC2)C(=O)C(=O)N1CCC1CCCCC1` gave DT40 TDP1 no CPT -24%, ALOX12 inh inconclusive and DT40 TDP1 CPT -21%.
For O=C(c1ccccc1)N1C[C@@H]2C[C@H](C1)c1ccc(-c3cccc(C(F)(F)F)c3)c(=O)n1C2 the results were ALOX12 inh -20%.
CC(C)C12CN3CN(C1)CC(C(C)C)(C3)C2=O was read as ALOX12 inh 0%.
`Cc1cccnc1-n1c(-c2ccccc2)nc2ccccc2c1=O` gave DT40 TDP1 no CPT 13µM*, ELG1 repair inh -22%, ALOX12 inh -18%, Gal4-VP16 FLuc 1%, DT40 TDP1 CPT 13µM* and RORgamma inh 2%.
`COc1ccccc1-c1nn2c(=O)cc(CN3CCN(C(=O)COc4ccccc4Cl)CC3)nc2s1` gave DT40 TDP1 no CPT 21µM*, ALOX12 inh -15% and DT40 TDP1 CPT inconclusive.
c1ccc(CNC2(c3nnnn3-c3ccccc3)CCCCC2)cc1 was read as ALOX12 inh 15%.
CCC(C)n1c(O)c(/C=N/NC(=O)c2ccncc2)c(=O)[nH]c1=S (stereo unspecified) was read as DT40 TDP1 no CPT -16%, ELG1 repair inh 14%, ALOX12 inh -18%, Gal4-VP16 FLuc inconclusive, DT40 TDP1 CPT 2% and RORgamma inh inconclusive.
O=c1ccc(-c2cncnc2)c2n1C[C@H]1C[C@@H]2CN(S(=O)(=O)c2ccccc2)C1 was read as ALOX12 inh 53%[176 µM].
Screening CCOc1ccc(NC(=O)c2c(C)nn(Cc3ccccc3)c2Cl)cc1 returned DT40 TDP1 no CPT -4%, ELG1 repair inh -2%, ALOX12 inh -2%, Gal4-VP16 FLuc -5%, DT40 TDP1 CPT 0% and RORgamma inh -39%.
C/C=C(\C)C(=O)N[C@@H](c1ccccc1)[C@@H](O)C(=O)O[C@H]1C[C@@]2(O)[C@@H](OC(=O)c3ccccc3)C3[C@](C)(C(=O)[C@H](OC(C)=O)C(=C1C)C2(C)C)[C@H](O)C[C@H]1OC[C@@]31OC(C)=O (stereo partly specified) was read as DT40 TDP1 no CPT 0.16µM*, ELG1 repair inh inconclusive, ALOX12 inh 37%, Gal4-VP16 FLuc 35µM*, DT40 TDP1 CPT 0.13µM* and RORgamma inh inconclusive.
Screening CC(=O)OC1CC2(O)[C@@H]3CCC4CC(OC5CC(O)C(OC6CC(O)C(OC7CC(O)C(O)C(C)O7)C(C)O6)C(C)O5)CCC4(C)[C@H]3CCC2(C)C1C1=CC(=O)OC1 (stereo partly specified) returned ALOX12 inh -66%.
Screening COc1cccc(CC(=O)N2[C@H]3CC[C@@H]2c2cnc(-c4ccccc4)nc2C3)c1 returned ALOX12 inh 36%.
For COc1ccccc1CNC(=O)CN1CCCC1=O the results were ALOX12 inh 28%.
For CN(C[C@H]1CN2CC[C@H]1C[C@@H]2CNS(=O)(=O)c1cccs1)c1ccccc1 the results were ALOX12 inh -35%[176 µM].
`COc1ccc(C(c2nnnn2C2CCCCC2)N2CCC3(CC2)C(=O)NCN3c2ccccc2)cc1` (stereo unspecified) gave DT40 TDP1 no CPT inconclusive, ALOX12 inh -13% and DT40 TDP1 CPT inconclusive.
`CCC1(O)C(=O)OCc2c1cc1n(c2=O)Cc2cc3c(N)cccc3nc2-1` (stereo unspecified) gave DT40 TDP1 no CPT 0.052µM*, ALOX12 inh -17% and DT40 TDP1 CPT 0.21µM*.
Screening N/C(=N\N=C\c1ccccc1F)N[N+](=O)[O-] returned ALOX12 inh -11%.
COc1cc(OC)cc(C(=O)NC(=S)N2C[C@H]3C[C@H](C2)c2cccc(=O)n2C3)c1 was read as DT40 TDP1 no CPT -10%, ELG1 repair inh -15%, ALOX12 inh inconclusive, Gal4-VP16 FLuc -7%, DT40 TDP1 CPT 2% and RORgamma inh 11µM*.
`CCOc1c(P(=S)(N(C)C)N(C)C)c(C)nn1-c1ccccc1` gave DT40 TDP1 no CPT -17%, ELG1 repair inh 14%, ALOX12 inh 378%, Gal4-VP16 FLuc 3%, DT40 TDP1 CPT -21% and RORgamma inh -37%.
COc1ccc(-c2cc(C(=O)N3CCN(c4ccccc4OC)CC3)c3cc(C(C)C)ccc3n2)cc1 was read as DT40 TDP1 no CPT 21µM*, ALOX12 inh inconclusive and DT40 TDP1 CPT 23µM*.
For O=c1[nH]c2ccccc2n1C1CCN(C(c2cccc3ccccc23)c2nnnn2Cc2ccccc2)CC1 (stereo unspecified) the results were DT40 TDP1 no CPT 8.2µM*, ALOX12 inh -9% and DT40 TDP1 CPT 12µM*.
`O=[N+]([O-])c1cc(Cl)c(O)c(-[n+]2c(-c3ccccc3)cc(-c3ccccc3)cc2-c2ccccc2)c1` gave DT40 TDP1 no CPT 8.2µM*, ELG1 repair inh inconclusive, ALOX12 inh -22%, Gal4-VP16 FLuc -8%, DT40 TDP1 CPT 13µM* and RORgamma inh 31%.
COC(=O)C1=C(c2ccc(OC(F)(F)F)cc2)C[C@@H]2CC[C@H]1N2C(=O)NC1CC1 was read as DT40 TDP1 no CPT 15µM*, ELG1 repair inh 1%, ALOX12 inh 18% and DT40 TDP1 CPT 21µM*.
`CC(=Cc1csc(C)n1)[C@@H]1C[C@H]2O[C@@H]2CCC[C@H](C)[C@@H](O)[C@@H](C)C(=O)C(C)(C)[C@@H](O)CC(=O)O1` gave ALOX12 inh -6%[57.4 µM].
